Measured values as given in PubChem BioAssay (NCI).
The panel holds about 83,000 compounds, 20% with a hit somewhere; the sample as a whole holds those more often.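 Activity criterion: percent growth below 10, measured after cells in 96-well plates were exposed to a single compound concentration for 48 hours.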 Unmarked numbers belong to inactive results. Activity calls are given as the source filed them.

What was measured:
Test in all cases: NCI-60 one-dose screen, 48 h (100 = growth as untreated, 0 = no growth, -100 = all killed)
[1] = tested on: DU-145 prostate; conditions: 10 µM unless noted
[2] = tested on: K-562 leukemia; conditions: 10 µM unless noted
[3] = tested on: MALME-3M melanoma; conditions: 10 µM unless noted
[4] = tested on: MDA-MB-231 breast; conditions: 10 µM unless noted
[5] = tested on: RXF 393 renal; conditions: 10 µM unless noted
[6] = tested on: SF-268 CNS; conditions: 10 µM unless noted
[7] = tested on: SF-295 CNS; conditions: 10 µM unless noted
[8] = tested on: SF-539 CNS; conditions: 10 µM unless noted
[9] = tested on: UACC-257 melanoma; conditions: 10 µM
[10] = tested on: M14 melanoma; conditions: 10 µM unless noted
[11] = tested on: HCT-15 colon; conditions: 10 µM unless noted
[12] = tested on: HT29 colon; conditions: 10 µM unless noted
[13] = tested on: SNB-75 CNS; conditions: 10 µM unless noted
[14] = tested on: SNB-19 CNS; conditions: 10 µM unless noted
[15] = tested on: U251 CNS; conditions: 10 µM unless noted
[16] = tested on: PC-3 prostate; conditions: 10 µM unless noted
[17] = tested on: SK-MEL-5 melanoma; conditions: 10 µM unless noted
[18] = tested on: UACC-62 melanoma; conditions: 10 µM unless noted
[19] = tested on: LOX IMVI melanoma; conditions: 10 µM unless noted
[20] = tested on: SK-MEL-28 melanoma; conditions: 10 µM unless noted

| Structure (SMILES) | growth [1] | growth [2] | growth [3] | growth [4] | growth [5] | growth [6] | growth [7] | growth [8] | growth [9] | growth [10] | growth [11] | growth [12] | growth [13] | growth [14] | growth [15] | growth [16] | growth [17] | growth [18] | growth [19] | growth [20] |
| --- | --- | --- | --- | --- | --- | --- | --- | --- | --- | --- | --- | --- | --- | --- | --- | --- | --- | --- | --- | --- |
| O=C(CNc1c(Cl)cccc1Cl)Nc1ccc(-c2nc3ccccc3s2)cc1 | 85.7% | 10.5% | -50% (active) | 56.9% | 86.6% | 46.2% | 97.4% | 79.9% | 96.5% | 55.7% | 2.42% (active) | 69.8% | 59.2% | 73.9% | 27.7% | 85.9% | 21.2% | 35.1% | -49.3% (active) | 104% |
| COc1ccc(NC(=O)CSc2nc3ccccc3c(=O)n2-c2ccccc2C(F)(F)F)c(OC)c1OC | 105% | 94.5% | 106% | 89% | 108% | 100% | 94.2% | 94.7% | 100% | 97.5% | 105% | 104% | 83.9% | 88.8% | 95.7% | 100% | 98.2% | 87.5% | 98.9% | 106% |
| CC(C)(C)c1ccc(S(=O)(=O)Oc2ccc3c4c(c(=O)oc3c2)CCCCC4)cc1 | 77.4% | 38.5% | 44% | 80.2% | 48.1% | 61.1% | 2.71% (active) | 42.7% | 48.9% | 39.4% | 30.5% | 15.8% | 39.1% | 82% | 54.3% | 32.9% | -3.23% (active) | 30.3% | 43.2% | 39.4% |
| CN(C)c1ccc(/C=C\N=Nc2ccc(Br)cc2)cc1 | 45.8% | 16.7% | 86.5% | 49.6% | 108% | 52.7% | 29.1% | 5.55% (active) | 87.5% | 41.4% | 36.2% | 52.9% | 82% | 96.2% | 68.4% | 52.3% | 76.5% | 17.2% | 13.2% | 83.9% |
| COC1=CC(c2ccc[nH]2)=N/C1=C\c1[nH]c(C)c(C(=O)CCC(=O)Oc2ccc3c(c2)CCC2C3CC[C@]3(C)[C@@H](O)CC[C@@H]23)c1C (stereo not given in full) | 0.722% (active) | -18% (active) | 9.7% (active) | -64.2% (active) | -6.4% (active) | 3.8% (active) | 20.3% | -18.9% (active) | 82.4% | -50.8% (active) | -48% (active) | 6.68% (active) | 12.1% | 37.2% | -48.4% (active) | 17.8% | -84.2% (active) | -41.8% (active) | -81.7% (active) | 41.2% |
| COc1cc2c3c(c(=O)oc2cc1OS(=O)(=O)c1ccc(C(F)(F)F)cc1)CCCCC3 | 82.4% | 97.3% | 72.1% | 68.6% | 30.1% | 93.4% | 81.9% | 64.9% | 95.6% | 83.7% | 79.2% | 78.8% | 8.09% (active) | 76.7% | 82.1% | 68.1% | 69.5% | 68.1% | 93.5% | 76.3% |
| COc1cc2c(cc1OC)C1(C)N(CC2)C(=O)OC1(C)C (stereo not given) | 112% | -78.1% (active) | 122% | 115% | 99% | 103% | 103% | 106% | 95.6% | 101% | 101% | 115% | 76.5% | 105% | 101% | 97.3% | 99.6% | 106% | 96.3% | 112% |
| COc1ccc(NC(=O)c2cc3ccccc3nc2Nc2cc(OC)c(OC)c(OC)c2)cc1 | 66.3% | 50.6% | 132% | 54.1% | 60.5% | 66.6% | 65.5% | 68.3% | 83.6% | 55.1% | 36.3% | 64.3% | 69.4% | 78.9% | 54.2% | 57.6% | 44.3% | 64.4% | 52.8% | 73.2% |
| COc1cccc(-c2nc3sccn3c2-c2ccnc(NCCCNS(=O)(=O)c3ccc(F)cc3)n2)c1 | 27.7% | 16.6% | 32.4% | 53.2% | 55% | 37% | 24.7% | 66.7% | 55.2% | 18.1% | 18.1% | 26.7% | 66.8% | 78.4% | 49.6% | 47.7% | 7.26% (active) | 6.83% (active) | 14.4% | 38.1% |
| CCCCCC(=O)OCc1ccccc1 | 103% | 84.9% | 85.9% | 109% | 105% | 97.2% | 99.8% | 98.8% | 96.8% | 94.9% | 94.6% | 106% | 90.3% | 105% | 103% | 104% | 104% | 103% | 96.8% | 113% |
| COc1ccc(C2SCC(=O)N2NC(=O)c2ccc(NC(=O)c3ccccn3)cc2)cc1OC (stereo not given) | 105% | 95.9% | 105% | 102% | 103% | 96.5% | 101% | 98.8% | 92.2% | 102% | 107% | 97.8% | 84.3% | 95.5% | 94.2% | 95.3% | 102% | 91.5% | 99.5% | 104% |
| NS(=O)(=O)c1ccc(NCC(=O)Nc2ccc(-c3nc4ccccc4s3)cc2)cc1 | 47% | 8.38% (active) | 53.6% | 45% | 99.9% | 25.1% | 98.8% | 91.4% | 97.2% | 45.6% | 46.6% | 74.5% | 69.5% | 74.3% | 71.3% | 64.7% | 71.3% | 38% | 13.1% | 99.4% |
| NS(=O)(=O)c1ccc(CN2C(=O)c3cccc4cccc(c34)C2=O)cc1 | 105% | 96% | 112% | 94.3% | 97.6% | 92.4% | 110% | 88.8% | 103% | 105% | 88.5% | 102% | 83.9% | 100% | 99% | 93.3% | 96.8% | 97.1% | 96.2% | 113% |
| COc1cc(C(=O)OCCCCCCCCCCC[P+](c2ccccc2)(c2ccccc2)c2ccccc2)ccc1O | 10.6% | -37.8% (active) | -77.4% (active) | -69.4% (active) | -53.4% (active) | -74.3% (active) | -31.9% (active) | -57.3% (active) | -21.6% (active) | -24.5% (active) | 0.0119% (active) | 1.83% (active) | -75.7% (active) | -54.9% (active) | -89.8% (active) | -22.3% (active) | -98.1% (active) | -16% (active) | -97.7% (active) | -66.1% (active) |
| O=C(c1ccncc1)N1N=C(c2ccc(Cl)cc2)CC1c1c[nH]c2ccccc12 (stereo not given) | 102% | 88.3% | 96.7% | 71.3% | 112% | 94.2% | 97% | 97% | 95.9% | 95.3% | 93.6% | 101% | 82.4% | 105% | 93.4% | 82.8% | 93.3% | 90.5% | 86.9% | 107% |
| CC(C)C[C@H](NC(=O)[C@@H](Cc1ccccc1)n1ccc(Nc2ccccc2)cc1=O)B(O)O | 35.3% | 3.2% (active) | -39.1% (active) | -24.8% (active) | -80.2% (active) | -31.6% (active) | -20.6% (active) | -17.7% (active) | -36.6% (active) | 9.32% (active) | 28.9% | -14.1% (active) | -18.6% (active) | 18.1% | 5.67% (active) | 21.1% | -68.2% (active) | -77.1% (active) | -66.7% (active) | 21.7% |
